Measured values reported in PubChem BioAssay (NCI).
The panel holds about 83,000 compounds, 20% with a hit somewhere; the sample as a whole holds those more often.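 The test compound was applied at a single concentration to cells in 96-well plates for 48 hours, and percent growth was recorded.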 Calls of active or inactive are those of the source. How the source made its calls: active means growth percent below 10; inactive means the rest.

tested on: MDA-MB-468 breast; experiment: NCI-60 one-dose screen, 48 h (100 = growth as untreated, 0 = no growth, -100 = all killed); details: 10 µM unless noted

Row | Compound | growth
1 | COc1ccc(-n2cc(COc3ccc4c5ccnc(C)c5n(CC(C)C)c4c3)nn2)cc1 | 35.3% (inactive)
2 | CCCN(CCC)C(=O)c1ccc(C)cc1 | 96.3% (inactive)
3 | O=c1cc2oc3cc(O)c(O)cc3c(-c3ccccc3O)c-2cc1O | 93.9% (inactive)
4 | CCCCCCCCCCCCCCCCCCNCc1ccc(Cl)cc1 | -71.9% (active)
5 | CCN(CC)CCOC(=O)c1ccc(N=Nc2ccc(O)c(OC)c2)cc1 | 94% (inactive)
6 | COc1ccc2[nH]c(C(=O)N3CCN(C(=O)OCc4ccc5c(Br)cc(Br)c(O)c5n4)CC3)cc2c1 | -80.5% (active)
7 | COc1ccc(Cn2cc3c(c2-c2cc(OC)c(OC)c(OC)c2)CCc2c(CN4CCOCC4)noc2-3)cc1 | 45.5% (inactive)
8 | O=C(c1ccc(/C=C/c2n[nH]c3ccccc23)cc1)N1CCNCC1 | 65.9% (inactive)
9 | COc1ccc(C(=O)/C(=N/Nc2ccccc2)c2ccc(OC)cc2)cc1 | 106% (inactive)
10 | CCc1nc(N)nc(N)c1-c1ccc(Cl)cc1 | 62.5% (inactive)
11 | CCOC(=O)C(C)C(C)(O)c1ccccc1 (stereo unspecified) | 96.3% (inactive)
12 | O=C(CSc1nc2sc3c(c2c(=O)n1-c1ccc(Cl)cc1)CCCC3)N/N=C/c1ccc(F)cc1 | 129% (inactive)
13 | c1cc(NCCc2ccncc2)nc(-n2cnc3ccccc32)c1 | 95% (inactive)
14 | CCCCC1(CC)COC(CCC)OC1 (stereo unspecified) | 99.7% (inactive)
15 | N#Cc1nn(-c2cc(=O)[nH]c3ccc(Br)cc23)c(N)c1C#N | 106% (inactive)
16 | CCCCCCCCCCCCCCNCc1ccccc1 | -29.3% (active)
